In PubChem BioAssay AID738 (SRMLSC, 2007):
The campaign covered roughly 98,000 compounds. About 4,900 (5%) were called active. What follows is part of a selection rich in actives, with near analogues and random picks from the rest. Unmarked numbers belong to inactive results. Rule as the data show it: active = inhibition above about 30%; inactive = the rest.

assay: yeast control strain growth suppression – counter-screen for post-Golgi transport modulator project, primary screen (AID 738); conditions: efflux-deficient yeast background strain, growth absorbance A615, 16 h; at 10 µM; active compounds read high

Point of comparison: COc1cccc(C(=O)NNC(=O)c2ccccc2Br)c1, inhibition 0%. Against it:
- COc1cc(NS(=O)(=O)c2ccc(N/C=C(\C=O)c3nc4cc(Cl)ccc4o3)cc2)nc(OC)n1 — lower, -2.08%
- COc1cccc(-c2cc(C(=O)N/N=C/c3ccc(OC)c(COC(C)=O)c3)c3ccccc3n2)c1 — lower, -0.83%
- CCOc1ccccc1C1C(C(=O)OC)=CN(C)C=C1C(=O)OC — higher, 11.7%
- CCOc1ccc(CNC(=O)C2CCC(=O)N2C2CCCC2)cc1OC (stereo not drawn) — higher, 13.3%
- CC(C)c1ccc(-c2noc(C3CCCN(S(C)(=O)=O)C3)n2)cc1 (stereo not drawn) — lower, -5.28%
- O=C(Cc1cccs1)N1CCCC(c2nc(-c3ccc(S(=O)(=O)N4CCCC4)cc3)no2)C1 (stereo not drawn) — higher, 2.8%
- CCc1ccc(CNC(=O)CCc2nc(-c3cccs3)no2)cc1 — higher, 7.1%
- CC(C)NC(=O)C(=O)N/N=C/c1ccco1 — higher, 4.76%
- Cc1nn(C)c(Oc2ccccc2)c1CCNS(=O)(=O)c1ccc(F)cc1 — lower, -2.45%
- COc1ccc(CNC(=O)C2CCC(CNc3c(N4CCOCC4)c(=O)c3=O)CC2)cc1 (stereo not drawn) — higher, 3.7%
- COc1ccc(SCc2noc(C(=O)NCC3CCCO3)c2C(=O)O)cc1 (stereo not drawn) — higher, 0.46%
- O=C(/C=C/c1ccccc1)N/C(=C/c1ccccc1)C(=O)Nc1ccccc1O — higher, 18%
- CN(C)/C(CN1CCCCC1)=C1\N=C(c2ccccc2)OC1=O — higher, 11.8%
- COCCCNC(NC(=O)c1ccc(C)cc1)C(Cl)(Cl)Cl (stereo not drawn) — lower, -2.93%
- CC1CCCC(C)N1CCCNC(=O)c1cc2c(=O)n(C)c3ccccc3c2n1C (stereo not drawn) — higher, 1.45%
- CCn1c(=O)cc(OCC(=O)NCCCN2CCN(c3cccc(Cl)c3)CC2)c2ccccc21 — higher, 2.45%
- CCCCn1c(=S)[nH]c2cc(S(=O)(=O)N3CCCCC3)ccc21 — higher, 6.51%
- Cc1cc2cc3c(cc2nc1SCC(=O)Nc1c(C)cccc1C)CCC3 — higher, 13.7%
- CCOc1cc2[nH]c(=O)n(CCC(=O)NCc3ccc(OC)cc3)c(=O)c2cc1OCC — lower, -0.15%
- Cc1cccc(OCc2nnc(SCc3nc4cc(C(F)(F)F)ccc4c(=O)[nH]3)o2)c1 — higher, 2.6%
- Cc1cc(C)cc(OCc2nnc(SCC(=O)Nc3ccccc3)o2)c1 — lower, -1.36%
- CN(C(=O)CC(NC(=O)c1ccccc1)(c1ccccc1)c1ccccc1)c1ccccc1 — higher, 25.4%
- Cc1nn(C)c(Oc2ccccc2)c1[N+](=O)[O-] — higher, 5.76%
- O=c1c2ccccc2oc2nc3n(c(=O)c12)CCCS3 — higher, 0.28%
- CCc1nc2oc3ccccc3c(=O)c2c(=O)n1Cc1ccc(OC)cc1 — higher, 11.8%
- c1ccc(Nc2nc(-c3ccncc3)cs2)nc1 — higher, 4.87%
- O=C(Nc1ccc(Cl)cn1)Nc1cccs1 — higher, 19.8%
- Cc1ccc(OCC(=O)N/N=C/c2ccncc2)cc1 — higher, 7.69%
- Cc1ccc(C(=O)N2CCN(C(=O)N3CCOCC3)CC2)cc1 — lower, -1.43%
- CCOC(=O)C(=CNc1cccc(C)n1)C(=O)OCC — lower, -2.27%
- Cc1ccc(Cl)cc1NC(=O)COC(=O)C1CCCCC1 — lower, -5.31%
- Cc1noc(C)c1S(=O)(=O)N(CC(=O)NCc1ccc(Cl)cc1)c1ccc2c(c1)OCO2 — higher, 4.52%
- CCOC(=O)c1cccc(NC(=O)CN(c2ccc(C)cc2)S(=O)(=O)c2c(C)noc2C)c1 — higher, 26.9%
- CCOC(=O)Cc1csc(NC(NC(=O)OCC)(C(F)(F)F)C(F)(F)F)n1 — lower, -12.3%
- CCOC(=O)Cc1csc(NC(=O)CSc2nc(C)cc(=O)[nH]2)n1 — higher, 3.73%
- CCOc1cc(CNCCN(C)C)c(Cl)cc1OCC(=O)NCCc1ccccc1 — higher, 7.63%
- CCN(CC)S(=O)(=O)c1cc([N+](=O)[O-])ccc1NNC(=O)Nc1ccccc1 — higher, 5.17%
- COc1ccc(NC(=O)ON=C2c3ccccc3-c3ccccc32)cc1 — higher, 3.19%
- Cc1ccc(C2CC2C(=O)NN)cc1 (stereo not drawn) — lower, -1.07%
- COc1cccc(CNCCc2c[nH]c3ccccc23)c1OCc1ccccc1F — higher, 15.9%
- COCCCn1c(SCc2cccc(OC)c2)nc2cc(OC)c(OC)cc2c1=N — higher, 21.9%
- CN1CCN(c2ccc(NC(=O)COc3ccc(Cl)cc3Cl)cc2)CC1 — higher, 5.47%
- Cc1ccccc1OCC(=O)Nc1ccc(N2CCN(C(=O)C(C)C)CC2)c(Cl)c1 — higher, 6.6%
- CC(=O)NS(=O)(=O)c1ccc(NC(=O)/C=C/c2ccccc2Cl)cc1 — higher, 4.99%
- O=C(c1ccccc1)C(Cn1cncn1)C(Sc1ccccc1)c1ccccc1 (stereo not drawn) — higher, 26.1%
- CCOC(=O)N1CCN(C(c2cccnc2)c2ccc3cccnc3c2O)CC1 (stereo not drawn) — higher, 1.65%
- CCn1c(SCC(=O)Nc2nc3ccc(OC)cc3s2)nnc1-c1ccoc1C — higher, 19.9%
- CCOC(=O)c1c(C2CC2)csc1NC(=O)CSCc1c(C)noc1C — higher, 23.3%
- O=S(=O)(c1ccc(F)cc1)n1ccc(-c2cnc(-c3ccccc3)s2)n1 — higher, 6.8%
- COc1ccccc1N1CCN(C(=O)CN(Cc2ccc(Cl)cc2)S(C)(=O)=O)CC1 — higher, 1.33%
- O=S(=O)(O)c1nc2ccccc2n1Cc1ccc(Cl)cc1 — higher, 2.95%
- Cc1cccc(C(=O)Nc2ccc(C(=O)/C=C/c3cccs3)cc2)c1 — higher, 3.4%
- O=C(Nc1ccn(Cc2ccccc2F)n1)c1ccc(COc2ccc(Cl)cc2Cl)o1 — higher, 27.6%
- CC1Cc2nc(SCC(=O)Nc3ccccc3F)n(C)c(=O)c2S1 (stereo not drawn) — higher, 25.6%
- CCn1c(SCC(=O)Nc2ccc3c(c2)OCCO3)nc2c(c1=O)SC(C)C2 (stereo not drawn) — higher, 6.57%
- O=S(=O)(c1cccc2nonc12)N1CCN(c2cccc(Cl)c2)CC1 — lower, -0.91%
- Cc1cc(C)c([N+](=O)[O-])cc1-c1ccc(/C=N/NC(=O)c2nonc2N)o1 — higher, 8.91%
- Cc1cc([N+](=O)[O-])c(-c2ccc(/C=N/n3cnnc3)o2)cc1Cl — higher, 19.7%
- CC(=O)c1cc2c(cc1NC(=O)CN1CCCCCC1)OCO2 — higher, 5.16%
- C/C=C/C(=O)OCC(=O)Nc1ccc(F)cc1Cl — higher, 3.31%
- COC(=O)CNC(=O)c1ccccc1F — higher, 4.83%
- CC(Oc1ccc(F)cc1F)C(=O)/C=C/N(C)C (stereo not drawn) — lower, -1.04%
- Cc1ccc(N2C(=O)C(Cc3ccccc3)NC2=S)cc1 (stereo not drawn) — higher, 5.73%
- COc1cc(Cl)c(C)cc1NC(=O)CSc1nnc(-c2cccnc2)n1Cc1ccco1 — higher, 3.14%
- CCn1c(SCC(=O)Nc2cc(C)c(Cl)cc2OC)nnc1-c1ccco1 — higher, 26.5%
- O=C1CC(C(F)(F)C(F)(F)C(F)(F)C(F)(F)F)=Nc2ccccc2N1 — higher, 16.7%
- CCN(CC)C(=O)CCC(=O)Nc1ccc(C(=O)OC)cc1 — higher, 1.42%
- O=C(CSCc1ccc(Br)cc1)Nc1ccc(S(=O)(=O)N2CCCCCC2)cc1 — higher, 6.87%
- O=C(Nc1ccc2c(c1)CCC2)c1cccc(S(=O)(=O)N2CCN(c3ccc(F)cc3)CC2)c1 — higher, 17.8%
- COc1cc(OC)c(-n2c(C)cc(C=O)c2C)cc1Cl — higher, 20.4%
- Cc1ccc(-n2c(C)cc(/C=N/Nc3ccc([N+](=O)[O-])cn3)c2C)c(C)c1 — higher, 3.3%
- O=C(O)c1ccccc1NC(=S)NC(NC(=O)c1ccccc1[N+](=O)[O-])C(Cl)(Cl)Cl (stereo not drawn) — higher, 21.6%

For CCOc1cc(C2C(C(=O)OC)=CN(C3CCCC3)C=C2C(=O)OC)cc(Br)c1O, the inhibition was 38.7% (active).
For O=C(c1cccs1)N1CCCC(c2nc(-c3ccc(F)cc3)no2)C1 (stereo not drawn), the inhibition was 43.9% (active).
For Cn1cccc1C1(C(F)(F)F)NCCNC1=O (stereo not drawn), the inhibition was 48.1% (active).
For Cn1c(C(=O)NCCCN2CCN(c3cccc(Cl)c3)CC2)cc2c(=O)n(C)c3ccccc3c21, the inhibition was 95.8% (active).
With Cc1cccc(OCc2nnc(SCn3nnc4ccccc4c3=O)o2)c1 the inhibition was 36.4% (active).
With O=C(N/N=C/C=C/c1ccccc1)C1CC1(c1ccccc1)c1ccccc1 (stereo not drawn) the inhibition was 64% (active).
With O=c1c2ccccc2oc2nc(C3CCCCC3)n(Cc3ccco3)c(=O)c12 the inhibition was 78.7% (active).
In the case of Clc1ccc(Nc2nc(-c3cccs3)cs2)nc1, the inhibition is reported as 45.4% (active).
With Cc1noc(C)c1S(=O)(=O)N(CC(=O)Nc1ccc2c(c1)OCCO2)c1ccc(C(C)C)cc1 the inhibition was 36.1% (active).
For CCOC(=O)Cc1csc(NC(=O)C(C)(C)C)n1, the inhibition was 50.5% (active).
In the case of O=C(Nc1ccccc1)O/N=C1\CCCCC1c1ccc([N+](=O)[O-])cc1[N+](=O)[O-] (stereo not drawn), the inhibition is reported as 47.9% (active).
For Cc1ccc(NC(=O)COc2ccc(-n3ccnc3)cc2)cc1Cl, the inhibition was 34.5% (active).
With Cc1noc(C)c1CSCC(=O)Nc1nc2ccc(Oc3ccccc3)cc2s1 the inhibition was 56.3% (active).
With COc1ccccc1-n1nnnc1S(=O)(=O)Cc1ccc(Cl)cc1 the inhibition was 32.4% (active).
For CCn1c(SCC(=O)Nc2ccccc2F)nc2c(c1=O)SC(C)C2 (stereo not drawn), the inhibition was 103% (active).
With Cc1cc(-c2ccc(/C=N/n3cnnc3)o2)c([N+](=O)[O-])cc1C the inhibition was 39.1% (active).
In the case of CN(C)/C=C/C(=O)c1ccccc1F, the inhibition is reported as 36.4% (active).
With COc1cc(Cl)c(C)cc1NC(=O)CSc1nnc(-c2ccco2)n1CC(C)C the inhibition was 34% (active).
In the case of COCC(=O)Nc1ccc(Br)cc1, the inhibition is reported as 36.8% (active).
For Cc1cc(C=O)c(C)n1-c1ccc(NC2CCCCC2)c([N+](=O)[O-])c1, the inhibition was 39% (active).
